# Only some compounds are listed: those with a hit (about 2.4% of all), similar ones and a draw of the others.
# POLI inh – qHTS for Inhibitors of Polymerase Iota; Pol iota fluorescent replication assay, 10 min; Potency, µM (highest dose often 115 µM), actives largely listed as inhibitors; 1% of 390,000 active
#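 Pol iota at 10 nM preincubated 15 min with compounds at room temperature; reaction started with fluorescent substrate, 50 nM final. Fluorescence read kinetically at 0 and 10 min; buffer-only wells as negative control.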
# Pol eta inh – qHTS for Inhibitors of Polymerase Eta; Potency, µM (highest dose often 114 µM), most hits filed as inhibitors; AID 588591, 2011; recombinant Pol eta, fluorescent DNA replication assay; 1.2% of 390,000 active; DNA polymerase eta (Homo sapiens), Q9Y253
# Target sequence (Q9Y253 whole entry, looked up): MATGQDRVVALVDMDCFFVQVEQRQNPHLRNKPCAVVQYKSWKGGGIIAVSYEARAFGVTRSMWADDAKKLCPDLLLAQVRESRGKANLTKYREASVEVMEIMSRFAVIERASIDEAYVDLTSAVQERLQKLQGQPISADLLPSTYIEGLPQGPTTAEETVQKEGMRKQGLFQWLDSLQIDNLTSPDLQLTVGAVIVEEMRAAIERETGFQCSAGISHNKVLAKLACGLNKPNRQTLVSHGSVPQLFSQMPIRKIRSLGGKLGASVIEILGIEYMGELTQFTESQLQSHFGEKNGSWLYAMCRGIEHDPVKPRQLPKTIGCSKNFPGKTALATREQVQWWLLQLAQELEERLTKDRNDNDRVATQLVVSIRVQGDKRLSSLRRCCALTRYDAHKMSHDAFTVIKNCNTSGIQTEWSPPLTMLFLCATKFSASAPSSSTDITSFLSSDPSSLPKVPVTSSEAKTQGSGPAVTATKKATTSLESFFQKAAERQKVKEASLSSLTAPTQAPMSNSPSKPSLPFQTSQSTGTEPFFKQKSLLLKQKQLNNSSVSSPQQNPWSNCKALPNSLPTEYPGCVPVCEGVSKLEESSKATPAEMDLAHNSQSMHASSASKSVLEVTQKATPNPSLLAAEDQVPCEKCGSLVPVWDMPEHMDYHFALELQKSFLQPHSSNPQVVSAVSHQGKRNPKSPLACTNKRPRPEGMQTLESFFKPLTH
#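 Pol eta (10 nM) was preincubated with compounds for 15 min at room temperature, after which fluorescent replication substrate (50 nM final) was added to start the reaction. Fluorescence was read kinetically at 0 and 10 min.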
# POLK inh – qHTS for Inhibitors of Polymerase Kappa; DNA polymerase kappa (Homo sapiens), Q9UBT6; purified Pol kappa, fluorescent DNA synthesis assay, 10 min; Potency, µM (titrated, usually from 107 µM), hits mostly inhibitors; 0.53% of 400,000 active; AID 588579, 2011
#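 Kinetic fluorescence readout at 0 and 10 min followed reaction start with substrate at 50 nM final. Beforehand, enzyme (10 nM Pol kappa) stood 15 min with compound at room temperature; buffer-only wells were negative controls.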
# FEN1 inh – qHTS Assay for the Inhibitors of Human Flap endonuclease 1 (FEN1). Recombinant FEN1 flap cleavage, fluorescence, 15 min. Potency, µM (series often up to 114 µM), most hits filed as inhibitors. 0.35% of 390,000 active. AID 588795, 2011; note: nearly all actives have a fitted effect of over 65% in size
#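 Nuclease activity of 10 nM FEN1 was measured after 15 min of room-temperature exposure to titrated compounds, by adding 50 nM flap substrate and reading plates at 0 and 15 min.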
# WRN helicase inh – qHTS for Inhibitors of WRN Helicase. 0.46% of 360,000 active. Potency, µM (top dose mostly 114 µM), usual class: inhibitors. AID 651768, 2012. WRN helicase unwinding, fluorescent forked duplex, kinetic; note: nearly all actives have a fitted effect of over 55% in size
#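 WRN at 20 nM final preincubated with compound 15 min at room temperature; reaction started with 100 nM fluorophore/quencher forked duplex oligonucleotide and 2 mM ATP final. Unwinding followed kinetically by red fluorescence (ex 525, em 598 nm).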
# POLB inh – qHTS Assay for Inhibitors of DNA Polymerase Beta; P06746; Pol beta primer extension/strand displacement, fluorescence kinetic; Potency, µM (series often up to 114 µM), hits mostly inhibitors; 1.3% of 340,000 active; AID 485314, 2010
#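 Homogeneous kinetic assay of primer extension and strand displacement by 10 nM Pol beta, preincubated 15 min at room temperature with compound before 50 nM substrate (final) was added. Read at 0 and 10 min; four-parameter Hill fit.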
# Hits are given with their value; n = inactive; u = inconclusive; x = no result given; [ ] = remark or other dose. Calls come from the whole dose curve; as a rule, active = well fitted curve in the direction sought with a large enough effect; inconclusive = small, poorly fitted or top-dose-only effect, or another doubt; inactive = no such curve, though single readings can be large; an effect the other way counts as inactive or inconclusive.
SMILES,POLI inh,Pol eta inh,POLK inh,FEN1 inh,WRN helicase inh,POLB inh
CCN1/C(=C/c2ccc3cc(C)ccc3[n+]2CC)Sc2ccc3sccc3c21,n,u,n,u,n,x
COCCCN(C(=O)c1cc(Cl)nc2ccccc12)c1c(N)n(Cc2ccccc2)c(=O)[nH]c1=O,n,n,n,n,n,x
Clc1ccc(-c2nnc3sc(-c4ccc(Br)o4)nn23)cc1,89.1µM,u,n,n,n,n
CCCc1ccc(OC(C)C(=O)Nc2sc3c(c2C(=O)OC)CCCCC3)cc1 (configuration not stated),n,n,n,n,x,n
CCOc1ccc(NS(=O)(=O)c2ccc3[nH]cc(C(=O)N(C)Cc4ccccc4)c(=O)c3c2)cc1,u,n,n,n,x,n
Cc1sc2nc(SCC(=O)Nc3ccc(S(N)(=O)=O)cc3)[nH]c(=O)c2c1C,u,u,n,n,n[11.6 µM],25µM
COc1ccc(CCN2CC(C(=O)NCCc3ccc(C)cc3)CC2=O)cc1OC (configuration not stated),79.4µM,u,u,n,n,u
COc1ccccc1OC(=O)CCc1nc2ccccc2s1,15.8µM,u,u,n,n,u
CC1(C)C(=O)Nc2ccccc2N1C(=O)COC(=O)C12CC3CC(CC(O)(C3)C1)C2,50.1µM,14.1µM,u,n,n[11.6 µM],20µM
CCCNC(=O)CCNS(=O)(=O)c1ccc2c(c1)c(=O)n(C)c(=O)n2C,n,n,n,n,x,n
Cc1ccc(S(=O)(=O)c2nc(-c3ccco3)oc2SCC(C)C)cc1,n,n,n,n,x,n
N#C/C(=N\Nc1cccc([N+](=O)[O-])c1)C(=O)c1ccc(Br)cc1,u,79.4µM,n,n,u,n
Cn1c2ccccc2c(=O)c2c(=O)n(C3CCCCC3)c(-c3ccco3)nc21,n,n,n,n,n,n
COc1ccccc1CCC(=O)OCC(=O)N1c2ccccc2NC(=O)C1(C)C,79.4µM,n,n,n,n,x
COC(=O)C1=C(C)N(CCc2ccccc2)C(=O)/C1=C\c1ccco1,n,n,n,n,n,n
CCCC1=Nc2cc(C(=O)NCCc3ccccc3)ccc2Sc2ccc(C)cc21,u,u,u,79.4µM,x,n
Cc1ccc(NC(=O)COC(=O)c2ccc3c(c2)NC(=O)C2CCCN32)cc1 (configuration not stated),7.9µM,n,n,n,n,n
CCOC(=O)c1ccc(NC(=O)CSc2nnc(-c3ccncc3)n2-c2ccccc2)cc1,n,n,n,n,x,2.2µM
Cc1ccccc1NC(=O)CSc1nc(-c2cccs2)nc2cc(=O)[nH]n12,89µM,n,u,n,x,u
CCOCCCNC(=O)c1ccc(CS(=O)(=O)Cc2ccccc2F)o1,n,u,89µM,n,n,n
COCCSc1ccccc1C(=O)Nc1ccc(Cl)cc1,10µM,n,n,n,n[11.6 µM],n
COc1ccccc1NC(=O)c1oc2ccccc2c1NC(=O)c1ccccc1C(F)(F)F,n,n,n,n,x,n
N#C/C(=C(/O)CCl)c1nc(-c2ccccc2)cs1,u,39.8µM,n,n,n,u
CC(Cl)OC(=O)Nc1cccc2cccnc12 (configuration not stated),n,x,n,n,x,x
CCOc1ccc(N=C2NC(=O)S/C2=C\c2ccc(OC)cc2)cc1,u,n,n,n,n,10µM
CCN(CC)c1ccc(NC(=O)Nc2ccc(C(C)=O)cc2)cc1,n,n,n,n,n,u
CC(C)c1ccc(/C=C/c2[nH]c(=O)[nH]c(=O)c2[N+](=O)[O-])cc1,u,u,n,n,n,n
CCCCOC(=O)c1cccc(NC(=O)/C=C/c2ccccc2Cl)c1,n,n,n,n,x,n
COc1cccc(-c2nc(Cl)nc3cc(Cl)ccc23)c1,x,x,x,x,n,x
